Laboratory results published in publication PMC4336329 (PLoS ONE, 2015).
In all, about 310,000 compounds went through this assay and about 14,000 (4.5%) showed an effect of 50% or more. The effect is printed as a negative number. The sample as a whole holds a higher share of strong results than the screen did.

molecular target: human ether-à-go-go-related gene (hERG) potassium channel (human, UniProt Q12809); test: primary screen, population patch clamp on CHO cells stably expressing hERG; higher = less effect of the substance
Sequence (Q12809 whole entry, looked up): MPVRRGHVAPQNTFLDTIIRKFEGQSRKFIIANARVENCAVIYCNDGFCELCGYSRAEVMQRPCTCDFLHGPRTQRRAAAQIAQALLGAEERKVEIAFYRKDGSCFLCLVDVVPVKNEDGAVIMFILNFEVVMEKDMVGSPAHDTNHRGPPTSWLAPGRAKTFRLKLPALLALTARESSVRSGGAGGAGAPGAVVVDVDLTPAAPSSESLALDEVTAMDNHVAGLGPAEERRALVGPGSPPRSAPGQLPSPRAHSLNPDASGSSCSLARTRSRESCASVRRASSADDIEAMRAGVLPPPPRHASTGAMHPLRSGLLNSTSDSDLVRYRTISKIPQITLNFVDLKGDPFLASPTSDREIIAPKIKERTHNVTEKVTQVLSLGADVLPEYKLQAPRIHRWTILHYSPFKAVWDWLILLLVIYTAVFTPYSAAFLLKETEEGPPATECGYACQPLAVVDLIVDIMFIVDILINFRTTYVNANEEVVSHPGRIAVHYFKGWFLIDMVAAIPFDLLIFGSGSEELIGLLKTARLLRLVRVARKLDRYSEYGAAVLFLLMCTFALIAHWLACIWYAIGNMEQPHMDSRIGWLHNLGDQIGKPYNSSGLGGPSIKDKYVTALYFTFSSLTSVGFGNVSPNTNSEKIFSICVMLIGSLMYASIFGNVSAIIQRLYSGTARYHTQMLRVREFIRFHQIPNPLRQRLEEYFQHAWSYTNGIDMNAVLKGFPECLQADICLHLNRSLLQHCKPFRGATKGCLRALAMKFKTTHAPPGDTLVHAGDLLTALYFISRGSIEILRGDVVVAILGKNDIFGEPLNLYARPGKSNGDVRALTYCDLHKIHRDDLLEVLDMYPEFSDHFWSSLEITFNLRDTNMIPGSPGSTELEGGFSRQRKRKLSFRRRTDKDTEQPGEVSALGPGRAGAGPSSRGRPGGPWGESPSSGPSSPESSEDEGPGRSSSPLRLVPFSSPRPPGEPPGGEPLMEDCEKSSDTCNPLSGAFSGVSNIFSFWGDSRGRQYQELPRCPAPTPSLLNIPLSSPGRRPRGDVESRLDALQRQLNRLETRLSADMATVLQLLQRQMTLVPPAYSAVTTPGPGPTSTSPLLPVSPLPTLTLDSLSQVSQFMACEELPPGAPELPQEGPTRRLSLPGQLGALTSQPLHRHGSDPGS
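Note: peak tail current of the secondary pulse compared with the same well before compound.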

Row | Compound | hERG current change (%, negative = inhibition) at 10uM [%]
1 | CC(C)N1CCN(Cc2cccc(-c3ccco3)c2)CC1CCO (centres unmarked) | -35.9
2 | CC1(C)Cc2c(sc(NC(=O)COc3ccc(Cl)cc3)c2C(N)=O)C(C)(C)N1 | 0.951
3 | CC(=O)c1c(C)oc2ccc(N(C(C)=O)S(=O)(=O)c3cccc([N+](=O)[O-])c3)cc12 | 8.76
4 | Cc1cc(N2CCN(c3ccccc3)CC2)n2c(n1)nc1ccccc12 | -68.7
5 | O=C(CN1CCN(CC(=O)Nc2ccccc2Cl)CC1)Nc1ccc(F)c(F)c1 | -78.2
6 | CCOc1ccccc1N1CCN(C/C=C/c2ccc(N(C)C)cc2)CC1 | -60.1
7 | COc1ccc(-c2csc(N(CCCN(C)C)C(=O)c3ccccc3F)n2)cc1.Cl | -35.3
8 | O=C(CSc1ncnc2scc(-c3ccccc3)c12)N1CCN(Cc2ccc3c(c2)OCO3)CC1 | -35.7
9 | Cc1ccc(S(=O)(=O)CC(=O)Nc2nc(-c3ccccc3)cs2)cc1 | -38
10 | OC1(c2ccccn2)COc2ccccc2O1 (centres unmarked) | -10.5
11 | CC1(C)C(N(O)C(=O)Nc2ccc(Cl)cc2)N(c2ccc(Cl)cc2)C(=O)N1CC(=O)NN (centres unmarked) | -14.6
12 | O=C(/C=C/c1ccc(N2CCOCC2)cc1)c1ccccc1 | -1.16
13 | O=c1c2ccccc2oc2cc(NCCCN3CCOCC3)ccc12 | -29.7
14 | Cc1cccn2c(=O)c3cc(C(=O)NC4CCCC4)c(=N)n(C4CCCCC4)c3nc12 | -80.7
15 | CSc1nnc([C@@H](NC(=O)OC(C)(C)C)C(C)C)o1 | -13.6
16 | O=C1C2CCCCN2C(=O)N1CCCN1CCN(c2ccc(F)cc2)CC1 (centres unmarked) | -34.8
17 | O=C(NC(=S)N1CCN(c2ccc([N+](=O)[O-])cc2)CC1)c1ccccc1F | -25.8
18 | CCOC(=O)c1cnc2ccc(OCC)cc2c1N1CCN(c2ccccc2OC)CC1 | -5.78
19 | CC1CCC(NC(=O)CN2CCC(n3nnc4cc(F)ccc43)CC2)CC1 (centres unmarked) | -58.4
20 | O=C(NCC(c1ccco1)N1CCc2ccccc2C1)c1cccc(Br)c1 (centres unmarked) | -5.34
21 | CC(=O)Nc1ccc(S(=O)(=O)N2CCCN(S(=O)(=O)c3ccc(C)cc3)CC2)cc1 | -72.8
22 | COc1cccc(NC(=O)CN(C)C(=O)c2cc(C)oc2C)c1 | 6.56
23 | O=C(Nc1ccnn1C1CCN(C2CCCCC2)CC1)c1ccccc1 | -25.8

Row | Compound | hERG current change (%, negative = inhibition) at 10uM [%]
24 | C=C(C)c1cccc(C(C)(C)NC(=O)N2CCN(c3ncccn3)CC2)c1 | 0.0429
25 | Cc1ccc2c(c1)cc(CN(Cc1ccc3c(c1)OCO3)C(=O)c1ccccc1)c1nnnn12 | -11.5
26 | Cc1cccc(OCC(=O)N2CCC(N3CCCCCC3)CC2)c1 | -11.2
27 | OC(CN1CCN(c2cccc(Cl)c2)CC1)c1ccc(F)cc1 (centres unmarked) | -47.2
28 | CN(C)c1ccc(C(CC(=O)O)C(=O)O)cc1 (centres unmarked) | 14.4
29 | CC1S/C(=N/N=C/c2ccco2)N(Cc2ccc(F)cc2)C1=O (centres unmarked) | -11.3
30 | CSc1ccccc1OCc1cc(C(=O)N(C)C(C)c2ccccn2)no1 (centres unmarked) | -10.6
31 | O=C(Nc1cccc(Cl)c1)OCCOc1ccccc1 | 23
32 | CC1CCCN(Cc2c(O)ccc3c(=O)c(-c4nc5ccccc5s4)c(N)oc23)C1 (centres unmarked) | -0.886
33 | CCOC(=O)CNC(=O)Nc1ccccc1C(=O)OC | 15.1
34 | COc1cc([N+](=O)[O-])ccc1NC(=O)Cc1ccc(F)cc1 | 0.277
35 | COc1ccc(C(CCNCc2ccc(N(C)C)cc2)c2ccccc2OC)cc1 (centres unmarked) | -71.1
36 | Cc1ccc(S(=O)(=O)N2CCN(c3nc(CN4CCCC4)nc4sc(C)c(C)c34)CC2)cc1 | -77.7
37 | COCCCN(C(=O)CSCC(=O)Nc1cccc(C)c1)c1c(N)n(Cc2ccccc2)c(=O)[nH]c1=O | 11.3
38 | CN=C1SC(C(=O)O)CC(=O)N1C (centres unmarked) | 19.1
39 | O=C(NCCCCCc1nc2ccccc2[nH]1)c1ccccc1Cl | -6.43
40 | CCCCNC(=O)c1nc2ncc(Br)cn2n1 | -21
41 | S=c1[nH]c2ccccc2o1 | 18
42 | COc1ccc2cc(S(=O)(=O)Nc3ccccn3)ccc2c1 | 9.87
43 | O=C(Nc1ccccc1OC(F)F)c1oc2ccccc2c1COc1ccccc1 | 0.283
44 | COc1cccc(NC(=O)CCN2C(=O)c3ccccc3Sc3ncccc32)c1 | 12.7
45 | Cc1cc2c(cc1S(=O)(=O)CCC(=O)NC1CCC(C)CC1)OCC(=O)N2 (centres unmarked) | -14.7
46 | NS(=O)(=O)c1cccc(NC(=O)Cc2ccc(Cl)c(Cl)c2)c1 | 6.09

Row | Compound | hERG current change (%, negative = inhibition) at 10uM [%]
47 | CCC(=O)OCc1c(C(F)(F)F)nn(C)c1Sc1ccc(F)cc1 | -8.79
48 | COc1ccc(S(=O)(=O)N2CCCCC2)cc1NC(=O)CCc1nc2ccccc2c(=O)[nH]1 | 0.795
49 | O=C(NCc1cccc(Cl)c1)c1ccc2c(c1)SC1=NS(=O)(=O)CCN12 | -5.52
50 | Cn1c(=NC(=O)C2CC2)sc2cc(F)cc(F)c21 | -12.3
51 | COC(=O)C1=C(c2ccc(S(C)(=O)=O)cc2)C[C@@H]2CC[C@H]1N2C(=O)NCc1ccccc1 | -29.6
52 | O=C(COC(=O)CNC(=O)c1sc2ccccc2c1Cl)Nc1c(Cl)cc(Cl)cc1Cl | 15.6
53 | Cc1ccc(C2=NN(CC(=O)NCCN(CC(C)C)CC(C)C)C(=O)CC2)cc1 | -50.2
54 | CN1CCc2c(sc(NC(=O)c3cc(Cl)sc3Cl)c2C(N)=O)C1.Cl | -59.8
55 | COc1ccc(S(=O)(=O)N2CCC(C(=O)NCc3ccco3)CC2)cc1C | 8.26
56 | c1ccc2[nH]c(NCCCN3CCOCC3)nc2c1 | -6.61
57 | Cc1ccc2c(CN3CCN(S(=O)(=O)/C=C/c4ccccc4)CC3)cc(=O)oc2c1 | -72.4
58 | CC1CN(S(=O)(=O)c2cccs2)CC(C)O1 (centres unmarked) | -3.7
59 | COc1ccc(C(=O)CC(=O)C(=O)NCCc2cccc(C)c2)cc1 | 7.31
60 | N#CC[C@H](Cc1ccccc1)N1CCN(Cc2ccccc2)CCC1=O | -24
61 | Cn1c(SCc2ccccc2)nnc1-c1ccc2nonc2c1 | -9.18
62 | Cc1ccc2nc(-c3ccc(N4C(=O)CC(N5CCN(CCO)CC5)C4=O)cc3)sc2c1 (centres unmarked) | -3.5
63 | Clc1c2c(nc3ccccc13)CCC2 | 16.4
64 | C=CCOCCN(C)C1=NS(=O)(=O)c2cc([N+](=O)[O-])ccc21 | -19.8
65 | COc1cccc(CC(=O)Nc2ccc3nc(C)sc3c2)c1 | 8.73
66 | COc1ccc(Cl)cc1NC(=O)CCCNC(=O)c1ccc(Cl)cc1 | -4.84
67 | CCOc1ccc(C2c3[nH]c4ccccc4c3CCN2C(=O)Cn2cncn2)cc1 (centres unmarked) | -15
68 | Cc1cc(Nc2ccccc2)nc2cc(O)ccc12 | -11.5
69 | CCOC(=O)CN(C(=O)CN1CCC(n2nnc3cc(C)ccc32)CC1)c1ccccc1 | -53.8

Row | Compound | hERG current change (%, negative = inhibition) at 10uM [%]
70 | CCOC(=O)N1CCC(N(CCN(C)C)C(=S)Nc2ccccc2OC)CC1 | -16.2
71 | COc1ccc(CN2CCN(c3ncnc4scc(-c5ccc(F)cc5)c34)CC2)cc1 | -65.8
72 | c1ccc(-c2[nH]ncc2CN2CCc3ccccc3C2)cc1 | -2.39
73 | Cc1cccc(NC(=O)CN2CCN(C(=O)C3CCC3)CC2)c1C | -31.4
74 | CCN(CC)CCNc1nc(SC)nc2sc3c(c12)CCN(C)C3 | -6.12
75 | CN(CC(=O)Nc1ccc(Cl)c(C(F)(F)F)c1)C(=O)CCN1C(=O)C2CCCCC2C1=O (centres unmarked) | -50.2
76 | CC1CCN(CCCNC(=O)c2ccc(CSCc3cccc(Cl)c3)o2)CC1 | -74.8
77 | CCOC(=O)N1CCN(C(=O)COc2ccc(Br)cc2)CC1 | -39.1
78 | CC(C)CN(C(=O)CSc1nn(-c2ccc(Cl)cc2)c(=S)s1)C1CCS(=O)(=O)C1 (centres unmarked) | -20.1
79 | Cc1ccsc1C(=O)N1CCC(CO)(Cc2ccccc2)CC1 | 17.6
80 | Cc1[nH]n(-c2cccc([N+](=O)[O-])c2)c(=O)c1-c1ccccc1 | 15.8
81 | Cc1ccc(NC(=O)Nc2cccc(Cl)c2)c(C(=O)O)c1 | 19.6
82 | COc1ccc(CCn2c(C(C)C)nc3c(c(=O)c4ccccc4n3C)c2=O)cc1 | -30
83 | Br.CN(CC(O)C[NH+]1CCOCC1)S(=O)(=O)[O-] (centres unmarked) | 17
84 | CC(=O)C(=Nc1cccc(Cl)c1)NNc1ccccc1C | 8.82
85 | CCS(=O)(=O)N1N=C(c2ccc(NS(C)(=O)=O)cc2)CC1c1ccccc1 (centres unmarked) | -62.1
86 | COc1ccc(C)cc1NC(=O)C(OC(=O)Cn1cnc2c1c(=O)n(C)c(=O)n2C)c1ccccc1 (centres unmarked) | -7.98
87 | Cc1ccc(NC(=O)CSc2nc3ccccc3c(=O)n2CCCC(=O)N2CCCC2)cc1 | -44.5
88 | CCCOC(=O)c1ccc(OCC(O)CN2CCN(C(=O)c3ccccc3)CC2)cc1.Cl (centres unmarked) | -73.7
89 | COC(=O)C1=C(N)Oc2cc(C)n(CC3CCCO3)c(=O)c2C1c1ccc(Cl)cc1 (centres unmarked) | -8.41
